Sampled rows, rich in hits. Any-hit rate of the full collection: about 7.5%.
FLuc counter = qHTS profiling assay for firefly luciferase inhibitor/activator using purifed enzyme and Km concentrations of substrates (counterscreen for miR-21 project); Luciferin 4-monooxygenase (Photinus pyralis), P08659; purified FLuc, Km substrates, luminescence inhibition; Potency, µM (titrated, usually from 57.5 µM), without a hit: top-dose activity change, negative = inhibition, hits mostly inhibitors; 360,000 compounds, 6.9% hits;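 further: plate controls were vehicle for no effect and reference inhibitor for full effect; nearly all actives have a fitted effect of over 55% in size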
Target sequence (P08659 whole entry, looked up): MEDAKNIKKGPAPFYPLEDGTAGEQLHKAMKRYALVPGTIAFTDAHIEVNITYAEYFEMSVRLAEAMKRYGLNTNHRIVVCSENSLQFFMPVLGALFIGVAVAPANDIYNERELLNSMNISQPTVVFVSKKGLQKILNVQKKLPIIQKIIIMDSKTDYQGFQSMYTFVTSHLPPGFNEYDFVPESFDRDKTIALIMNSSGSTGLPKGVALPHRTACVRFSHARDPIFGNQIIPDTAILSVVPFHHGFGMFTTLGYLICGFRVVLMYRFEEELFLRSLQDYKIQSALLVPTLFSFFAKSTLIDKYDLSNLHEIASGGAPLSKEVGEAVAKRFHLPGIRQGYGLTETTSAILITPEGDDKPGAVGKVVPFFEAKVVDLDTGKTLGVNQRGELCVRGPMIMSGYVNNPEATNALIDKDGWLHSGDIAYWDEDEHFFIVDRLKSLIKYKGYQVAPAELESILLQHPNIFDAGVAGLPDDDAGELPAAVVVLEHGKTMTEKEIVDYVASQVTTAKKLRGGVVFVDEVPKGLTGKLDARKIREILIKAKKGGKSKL
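Biochemical qHTS of compounds, final roughly 60 µM downward over six points, against 10 nM purified firefly luciferase using Km concentrations of substrates (10 uM D-luciferin, 10 uM ATP) in Tris acetate pH 7.5 buffer; luminescence output.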
Rab9 promoter act = qHTS Assay for Rab9 Promoter Activators. Huh7 Rab9 promoter-luciferase reporter, luminescence, 24 h. Potency, µM (titrated, usually from 9.22 µM), for the others: at the top dose activation, negative = inhibition, most hits filed as activators. 320,000 compounds, 2.8% hits. AID 485297, 2010; further: % of control where 0% means no effect; nearly all actives have a fitted effect of over 60% in size
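Measured in stably transfected Huh7 cells bearing a Rab9 promoter–luciferase construct: 24 h compound treatment at 37 °C, followed by luminescence detection.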
SMN2 splice enh = qHTS Assay for Enhancers of SMN2 Splice Variant Expression | HEK293 SMN2-luciferase splicing reporter, luminescence, 30-36 h | 210,000 compounds, 2.8% hits | Potency, µM (highest dose often 46.1 µM), inactives show at the top dose activity change, positive = activation, usual class: activators | AID 1458, 2008; further: % of control where 0% means no effect; nearly all actives have a fitted effect of over 55% in size
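HEK293 cells carry an SMN2 […]–luciferase reporter in which exon 7 inclusion puts luciferase in frame. Cells were plated 10-12 h before compound addition, then incubated 30-36 h at 37C. ONE-Glo luminescence was read; sodium butyrate at 4.5 mM final served as control.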
ELG1 genotoxic = qHTS screen for small molecules that induce genotoxicity in human embryonic kidney (HEK293T) cells expressing luciferase-tagged ELG1; Potency, µM (doses to about 46 µM), without a hit: at the top dose activity change, positive = activation, most hits filed as activators; HEK293T ELG1-luciferase reporter, luminescence, 16 h; AID 504466, 2011; 330,000 compounds, 1.3% hits; further: % of control where 0% means no effect; nearly all actives have a fitted effect of over 60% in size
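Genotoxicity was scored as increased ELG1-luciferase reporter signal, measured by ONE-Glo luminescence (30 min, room temperature). Compound or vehicle exposure of the HEK293T reporter cells lasted 16 hr at 37°C.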
NPC1 prom act = qHTS Assay for NPC1 Promoter Activators | Huh7 NPC1 promoter luciferase reporter, 24 h | Potency, µM (highest dose often 9.22 µM), without a hit: top-dose activation, hits mostly activators | 320,000 compounds, 2.4% hits | AID 485313, 2010; further: % of control where 0% means no effect; nearly all actives have a fitted effect of over 60% in size
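Stable NPC1-promoter luciferase Huh7 line; cpd (DMSO) 24 h, 37 °C, 5% CO2; Amplite luciferase reagent 10 min RT; luminescence readout. qHTS format.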
* hit, by the source's call; ? = inconclusive; nt = not tested or not shown. The call rests on the fitted dose curve; in most records, active means well fitted curve in the direction sought with a large enough effect; inconclusive means small, poorly fitted or top-dose-only effect, or another doubt; inactive means no such curve, though single readings can be large; an effect the other way counts as inactive or inconclusive. Potency means the concentration at half of the fitted maximal effect.

SMILES | FLuc counter | Rab9 promoter act | SMN2 splice enh | ELG1 genotoxic | NPC1 prom act
Clc1ccc(-c2nn3cnnc3s2)c(Cl)c1 | -6.1% | -2.2% | -6.4% | 12.3% | -2.6%
CC(=O)Nc1cccc(CP(=O)(c2ccccc2)c2ccccc2)c1 | -1.6% | -3.3% | nt | -3.1% | -1.1%
Cc1ccc(CCNC(=O)C2CCC(=O)N(Cc3ccccc3F)C2)o1 (centres undefined) | ? | ? | nt | 18.3µM* | ?
CC(=O)Nc1cc2nn(-c3ccccc3)nc2cc1Cl | 1.51µM* | 0.501µM* | 11.2µM* | 1.3µM* | 0.562µM*
O=C(Nc1cccc2ccccc12)c1ccc([N+](=O)[O-])o1 | 2.3% | -8.0% | nt | -10.2% | -12.8%
CCOC(=O)N1CCC(N2Cc3cccc(C(=O)Nc4ccc(CC)cc4)c3C2=O)CC1 | 12µM* | 0.6% | 6.7% | -15.4% | 0.3%
COc1ccc(N/N=C(/Oc2ccc([N+](=O)[O-])cc2)C(C)=O)cc1 | 1.3% | -1.4% | -8.6% | 6.0% | -5.9%
O=C1OC(c2ccc(Cl)cc2)=N/C1=C\C=C\c1ccco1 | ? | -4.4% | -10.8% | 1.4% | -2.2%
CCOC(=O)C1CCCN(C(=O)c2cc(-c3ccc(C)cc3)on2)C1 (centres undefined) | 12µM* | 0.891µM* | ? | ? | ?
CC(C)(C)NC(=O)C(Cc1ccccc1)NS(=O)(=O)c1cccc2nsnc12 (centres undefined) | 11.4% | -0.3% | -8.6% | -4.0% | -1.5%
Cc1cccc2c1-c1sc(C(=O)N3CCc4ccccc4C3)cc1CO2 | ? | 3.2% | 15.0% | -3.2% | 0.2%
CC1OC(OC2C(OC3C(O[C@H]4CC[C@]5(C)C6C=C[C@]78OC[C@@]9(CC[C@@H](C)[C@H](C)C97)[C@H](O)C[C@@]8(C)[C@]6(C)CC[C@H]5C4(C)C)OC(C)C(O)C3O)OC(CO)C(O)C2O)C(O)C(O)C1O (some centres undefined) | -6.1% | -27.9% | nt | -14.5% | -15.4%
CCc1ccc(NC(=O)c2cccc(C(=O)Nc3ccc(CC)cc3)n2)cc1 | 5.36µM* | 15.6% | nt | 5.9% | 8.6%
CC(C)(C)c1nnc(NC(=O)c2ccc3c(c2)OCO3)s1 | 6.75µM* | 2.51µM* | nt | ? | 2µM*
COc1ccc(NC(=S)N2CCC(c3nc4ccc(Cl)cc4[nH]3)CC2)c(OC)c1 | -7.4% | -2.0% | -6.0% | -5.3% | -4.6%
Cc1cccc(OCCN2C(=O)C(=O)c3cccc(C)c32)c1 | -0.3% | -1.7% | -6.6% | 0.0% | -4.2%
O=c1c(-c2ccc3c(c2)OCCO3)coc2cc(OC3OC(CO)C(O)C(O)C3O)ccc12 (centres undefined) | 10.7µM* | 0.501µM* | nt | ? | 0.562µM*
CCOC(=O)c1cnc(-c2ccccc2)nc1Oc1ccc(Cl)cc1 | 4.8% | 1.4% | 6.2% | 1.4% | -2.7%
N/C(=N\OC(=O)c1ccccc1Cl)c1ccccc1 | 0.379µM* | 3.16µM* | 11.2µM* | ? | 3.16µM*
CCOC(=O)Cn1cnc(-c2ccc([N+](=O)[O-])cc2)c1 | 12µM* | ? | ? | ? | 22.7%
c1cc2c(cc1C1=NNC(=NC3CC3)SC1)OCCO2 | 0.239µM* | 0.0013µM* | -80.0% | ? | 0.0003µM*
C[C@@H](CO)NC(=O)c1ccc2c3n(nc2c1)-c1ccccc1CO3 | 0.601µM* | ? | nt | ? | 0.447µM*
O=C(NNC(=O)c1ccccc1O)c1ccc(Br)cc1 | 12µM* | ? | nt | 26.0% | ?
CC(C)CCN(C(=O)CNC(=O)c1cccs1)C(C(=O)NC1CCCC1)c1ccncc1 (centres undefined) | -0.7% | 2.1% | 1.5% | -1.5% | 9.1%
Clc1cnc(N/N=C/c2ccco2)c(Cl)c1 | 10.7µM* | 0.794µM* | 5.62µM* | ? | 1.41µM*
SMILES | FLuc counter | Rab9 promoter act | SMN2 splice enh | ELG1 genotoxic | NPC1 prom act
N#Cc1c(NC(=O)CSc2n[nH]c(Cc3ccccc3)n2)oc(-c2ccccc2)c1-c1ccccc1 | 8.5% | -6.6% | -15.7% | -1.6% | -6.3%
Cc1cccc(OC(=O)c2ccc3nccnc3c2)c1 | 15.1µM* | -5.1% | -12.5% | 0.6% | 12.0%
Cc1ccc(CN(C(=O)COc2cccc([N+](=O)[O-])c2)c2ccccn2)cc1 | 0.6% | nt | nt | nt | nt
CCCCC(=O)N1CCN(c2nc3ccc(Cl)cc3s2)CC1 | 10.7µM* | 29.3% | nt | ? | ?
CCc1ccccc1Nc1nc(N)nc(COC(=O)C2=COCCO2)n1 | -7.4% | 5.1% | nt | 1.2% | 9.1%
Cc1ccc2nc(NC(=O)COC(=O)c3ccc(Br)o3)sc2c1 | 26.9µM* | ? | 5.0% | 0.7% | ?
Cc1cccc(NC(=O)c2ccc(C(=O)Nc3cccc(C)c3)nc2)c1 | -11.8% | 11.6% | -31.0% | -2.4% | 10.8%
O=C1c2cccc3cccc(c23)C(=O)N1CC1CCN(CC(O)COc2ccc3ccccc3c2)CC1 (centres undefined) | 12µM* | -0.2% | 10.0% | 7.6% | ?
Cc1cc(/C=C2/NC(=S)NC2=O)c(C)n1-c1cccnc1 | 5.36µM* | ? | ? | 20.5% | 24.3%
COC(=O)C1=C(C)NC(=O)/C1=C\c1cc(C)n(-c2ccc(F)cc2)c1C | 19µM* | 18.9% | 3.1% | 2.9% | -0.3%
CC1(c2ccc(NC(=O)c3ccccc3F)cc2)CC1(Cl)Cl (centres undefined) | 8.49µM* | 2.51µM* | nt | ? | 3.55µM*
Clc1ccc(-c2cn3cc(Br)ccc3n2)cc1Cl | 0.213µM* | 2.24µM* | 2.24µM* | 0.82µM* | 3.98µM*
COc1ccccc1C(=O)Nc1ccc(C(=O)/C=C/c2cccs2)cc1 | -18.5% | -9.3% | -14.5% | 0.9% | -2.3%
O=C(CN1C(=O)/C(=C/c2ccccc2)SC1=S)NNC(=O)c1ccccc1O | ? | -1.9% | 4.7% | -1.2% | -2.0%
O=S(=O)(Cc1ccccc1)N1CCCC(c2nc(-c3ccc(F)cc3)no2)C1 (centres undefined) | 3.5% | -5.8% | -2.5% | -3.1% | -6.6%
O=C(CNC(=O)c1ccccc1C(=O)O)c1ccccc1 | 12µM* | 3.55µM* | -7.7% | ? | 2.82µM*
Cc1ccc(Nc2nc(-c3ccc(F)cc3)cs2)nc1 | 4.26µM* | 3.98µM* | nt | ? | 3.55µM*
C=CCN1C(=O)S/C(=C\c2ccc(N3CCOCC3)cc2C)C1=O | 6.01µM* | 3.55µM* | nt | ? | ?
Cc1cccc(CC2CC(=O)N(c3nc4ccccc4s3)C2=O)c1 (centres undefined) | ? | -1.8% | 6.5% | -4.6% | 0.3%
COc1ccc(/C=N/Nc2cc(N(C)C)nc(N(C)C)n2)cc1 | 15.1µM* | -4.1% | -8.7% | -8.1% | 2.7%
O=C(CSc1nnc(NC(=O)c2ccccc2Cl)s1)NC1CC1 | 12µM* | 4.47µM* | nt | 16.9% | ?
O=C(O)Cn1c(COc2ccc(Cl)cc2)nc2ccccc21 | 10.7µM* | 1.8% | nt | -0.3% | -1.6%
COC(=O)C1CCN(Cc2cn(Cc3ccccc3)nc2-c2cc3ccccc3o2)CC1 | 0.3% | -0.2% | nt | -6.7% | -0.5%
O=C(CSC1=NCCS1)Nc1nc2ccccc2s1 | 19µM* | ? | 10.2% | 8.6% | 29.1%
CC12CCC(C(=O)N(NC(=O)c3ccccc3Cl)C1=O)C2(C)C (centres undefined) | 3.6% | 2.3% | 5.8% | -0.6% | -0.7%
CSc1nc(-c2ccc(C)cc2)nc(C(Cl)Cl)n1 | 8.3% | -36.4% | 19.1% | 0.6% | -37.0%
CC1(C(=O)N2CC3(CC(c4cccc(NC(=O)COc5ccc(Cl)cc5)c4)=NO3)C[C@@H]2C(N)=O)CC1 (some centres undefined) | 21.3µM* | 0.3% | nt | -5.5% | 3.0%

Screens as filed in PubChem.
